The whole screen tested about 2,300 compounds, of which about 550 (24%) were called active. How the calls were made is not given here. Not all results are given here. Measured potencies and affinities stand elsewhere.

The nature of this experiment: Vero E6 cell cytotoxicity, dose response, cytotoxicity control for non-replicating M. tuberculosis project, secondary assay (AID 492998). The following applies: series mostly up to 20 µM.
`O=C(OCCCCN1C(=O)c2ccccc2C1=O)c1ccc(Br)o1`: the compound was classed as inactive.
To `O=C(COc1ccc2ccccc2c1)Nc1nccs1` belongs “inactive”.
The value for `COc1ccc(C2(O)CCN(CC(=O)Nc3nc(-c4ccccc4)cs3)CC2)cc1` was “inactive”; that for `O=C(CCS(=O)(=O)c1ccccc1)Nc1nnc(-c2ccco2)o1` was “inactive”; that for `CC(C)Cc1nnc(NC(=O)CCS(=O)(=O)c2ccc(Cl)cc2)s1` was “inactive”.
For the compound `Cc1cccc(NC(=O)COC(=O)CCc2c[nH]c3ccccc23)c1C`, the call was inactive.
On to `O=C(COC(=O)COc1ccc(Nc2ccccc2)cc1)NCc1ccco1`, for which the result was inactive.
As for `CCOc1ccc(C(=O)Nc2nc3ccccc3[nH]2)cc1OCC`, the compound was called inactive.
With `Cc1cc2n(n1)SC(Nc1ccccc1)N2` (stereo not drawn), the outcome was inactive.
As for `c1ccc2[nH]c(NC3=NCCC3)nc2c1`, the compound was called inactive.
With `O=C(Nc1nc2ccccc2[nH]1)c1ccc(F)cc1`, the compound was classed as inactive.
To `Nc1ccc(C(=O)N/N=C\C=C\c2ccc([N+](=O)[O-])cc2)cc1` belongs “inactive”.
With `CCCOC(=O)c1cc(-c2ccc(C=O)o2)ccc1Cl`, the compound was called inactive.
`CCCCCCCCCCn1cc(C(C)=O)c(=O)[nH]c1=O`: the result was inactive.
On to `CCC(CC)COC(=O)C(C#N)c1nc2ccccc2nc1N1CCN(CC)CC1` (stereo not drawn), for which the call was inactive.
The value for `CC(CCc1ccccc1)NC(=O)COC(=O)c1cccs1` (stereo not drawn) was “inactive”; that for `COc1ccc(N2C(=O)NC(=O)/C(=C/c3ccc([N+](=O)[O-])s3)C2=O)cc1` was “inactive”; that for `O=C(NCCC1=CCCCC1)c1ccc(Br)o1` was “inactive”.
For the compound `Cc1n[nH]c(=S)n1/N=C/c1ccc(OCc2ccc(Cl)cc2Cl)cc1`, the compound was called inactive.
As to `Cc1cc(-c2c(C)[nH]n(-c3ccccc3)c2=O)n[nH]1`, the result was inactive.
Turning to `O=C1CC(N2CCC(C(=O)N3CCCCC3)CC2)C(=O)N1` (stereo not drawn), the call was inactive.
Take `CCC(=O)c1ccc(OCc2ccc(C(=O)OC)cc2)cc1`: the compound was classed as inactive.
The value for `CCOC(=O)C1=C(c2ccccc2)NC(N)=NC1c1ccc(OCc2ccc(Cl)cc2)c(OC)c1` (stereo not drawn) was “inactive”; that for `CCOC(=O)C(=O)NC12CC3CC(CC(C3)C1)C2` was “inactive”.
Turning to `COC(=O)c1cc(-c2ccc(OC)cc2)on1`, the compound was classed as inactive.
Turning to `O=C1OC(/C=C/c2ccccc2)=NC/1=C\c1cccnc1`, the result was inactive.
In the case of `CCC1CCC(c2nnc(-c3ccc([N+](=O)[O-])cc3)o2)CC1` (stereo not drawn), the call was inactive.
Consider `O=C(OCc1cccc([N+](=O)[O-])c1)c1ccc2ccccc2n1`, for which the outcome was inactive.
For the compound `O=c1c2c([N+](=O)[O-])cc([N+](=O)[O-])cc2nc2ccccn12`, the result was inactive.
For `CCCNC(=O)COC(=O)c1cc2c(=O)n3ccccc3nc2s1`, the outcome was inactive.
On to `CN1/C(=C\C=N\NC(=O)c2cccnc2)C(C)(C)c2ccccc21`, for which the outcome was inactive.
With `O=C(OCC(=O)N1CCc2ccccc2C1)c1cccc([N+](=O)[O-])c1`, the outcome was inactive.
For the compound `COc1cc(/C=N/NC(=O)c2ccncc2)ccc1OC(=O)c1cccc(F)c1`, the result was inactive.
For the compound `CCOC(=O)Nc1cccc(OCC(=O)Nc2ccccc2OC)c1`, the outcome was inactive.
With `Clc1ccc(Cl)c(OCCCCNCc2ccccc2)c1`, the result was inactive.
As for `COc1ccc(NC(=O)COc2ccccc2)cc1Cl`, the result was inactive.
As to `Clc1cccc(CNCCNCc2cccc(Cl)c2)c1`, the result was inactive.
On to `Cc1ccc(NC(=O)CCSc2nnc(Cc3ccccc3)o2)cc1`, for which the compound was classed as inactive.
In the case of `O=S(=O)(c1ccc(OCC2CO2)cc1)c1ccc(OCC2CO2)cc1` (stereo not drawn), the compound was classed as inactive.
For `COc1ccc(CCOC(=O)c2ccc(N)c([N+](=O)[O-])c2)cc1`, the compound was classed as inactive.
Turning to `CCCCN1C(=O)C2(NNc3ccccc3O2)c2ccccc21` (stereo not drawn), the call was inactive.
For `Cc1ccc(NC(=O)COC(=O)CCc2c[nH]c3ccccc23)cc1[N+](=O)[O-]`, the result was inactive.
On to `Cc1cc(NC(=O)c2cc([N+](=O)[O-])cc([N+](=O)[O-])c2)no1`, for which the compound was called inactive.
For `CC(NC(=O)COc1ccc(-c2ccccc2)cc1)C1CCCO1` (stereo not drawn), the compound was classed as inactive.
To `COc1ccc(C(=O)NNC2=C(C(=O)C(F)(F)F)CCC2)cc1` belongs “inactive”.
As for `CCCCNC(=O)COC(=O)c1cc(F)c(F)cc1Cl`, the result was inactive.
To `COc1cc(CNC2CCCC2)cc(Cl)c1OCc1ccc(F)cc1` belongs “inactive”.
For `Clc1ccc(OCCCNCc2ccccc2)c2ccccc12`, the compound was classed as inactive.
In the case of `O=C(Cc1c(F)cccc1Cl)Nc1ncc([N+](=O)[O-])s1`, the outcome was inactive.
Regarding `Cc1nc(C)c(/C(O)=C/c2nc3ccccc3oc2=O)s1`, the compound was called inactive.
For `Cc1cccc2c(CC(=O)O)noc12`, the compound was called inactive.
With `CC(C)(C)c1cc(CN2CCC(O)CC2)cc(C(C)(C)C)c1O`, the result was inactive.
The value for `Cc1ccc(-n2sc3ccccc3c2=O)cc1` was “inactive”; that for `Cc1ccnc(-n2sc3ccccc3c2=O)n1` was “inactive”.
With `Cn1c(=O)c(Oc2ccc(F)cc2)c(O)c2ccccc21`, the compound was called inactive.
On to `CSC1=N/C(=C\c2ccc3c(c2)OCO3)C(=O)S1`, for which the result was inactive.
The value for `O=C(COC(=O)c1ccc(Br)o1)NCCCc1ccccc1` was “inactive”.
To `Cc1ccc(NC(=O)CCSc2nnc(-c3ccco3)o2)cc1` belongs “inactive”; to `Cc1ccccc1C(=O)Nc1nnc(-c2ccco2)o1`, “inactive”.
To `Cc1ccsc1C(=O)OCC(=O)Nc1nnc(-c2ccccc2)o1` belongs “inactive”; to `O=C(NC1CCCC1)c1cc(-c2cccs2)on1`, “inactive”.
As for `O=C(Nc1nnc(C2=COCCO2)o1)c1ccc(Cc2ccccc2)cc1`, the outcome was inactive.
Consider `O=C(Nc1ccc(Cl)cc1)C1CCCC1`, for which the compound was called inactive.
On to `O=C(O)c1ccc(-n2nc(C(F)(F)F)c3c2CCCC3)cc1`, for which the outcome was inactive.
Consider `Brc1c(-c2ccc3c(c2)OCO3)nc2ncccn12`, for which the outcome was inactive.
For `COc1ccc(CC(=O)OCC(=O)Nc2ccc(Br)cc2)cc1`, the call was inactive.
Turning to `CN1CCN(/N=C/c2ccc(-c3ccc([N+](=O)[O-])cc3Cl)o2)CC1`, the outcome was inactive.
For the compound `O=C(Nc1ccc2c(c1)CCC2)c1ccc(Br)o1`, the outcome was inactive.
Regarding `COC(=O)COc1cccc(NC(=O)c2cccc(C)c2)c1`, the compound was called inactive.
Turning to `CCCCN(C)C(=O)c1cc2cc3ccc(OC)cc3nc2s1`, the compound was classed as inactive.
To `O=C(Nc1cccc([N+](=O)[O-])c1)C1COc2ccccc2O1` (stereo not drawn) belongs “inactive”; to `O=C(N/N=C/c1ccc(OC(=O)c2ccco2)cc1)c1ccccn1`, “inactive”; to `Cc1ccc(OC(=O)CCS(=O)(=O)c2ccc(C)cc2)cc1`, “inactive”.
With `CC1=NN(C(=O)c2ccc(Br)cc2)C(O)(c2ccccc2)C1` (stereo not drawn), the call was inactive.
As to `CC1(c2nnc(-c3ccc(F)cc3)o2)CC(c2cccc(Cl)c2)=NO1` (stereo not drawn), the compound was classed as inactive.
`COc1cccc(COC(=O)CCNC(=O)c2ccc(Br)cc2)c1OC`: the call was inactive.
Turning to `CCOc1cc(-c2sc(Nc3cc(C)ccc3OC)n[n+]2-c2ccccc2)ccc1OC`, the compound was called inactive.
With `CN1CCN(c2cc3c(cc2F)c(=O)c(C(=O)O)cn3CCF)CC1`, the call was inactive.
Turning to `Cc1ccccc1C(=O)NN1CC(C(=O)OCc2ccc(Cl)c(Cl)c2)CC1=O` (stereo not drawn), the outcome was inactive.
As to `CCc1ccc(OCCCC(=O)NCc2ccco2)cc1`, the compound was classed as inactive.
In the case of `O=C(COc1ccc([N+](=O)[O-])cc1)NNC(=O)c1cccs1`, the result was inactive.
As for `COc1ccc(NC(=O)C(=O)NNC(=O)C(C)Oc2ccc(Cl)cc2Cl)cc1` (stereo not drawn), the result was inactive.
In the case of `CCCOC(=O)c1ccc(OC(=O)c2ccco2)cc1`, the result was inactive.
As for `C/C(=N\NC(=O)c1ccco1)c1cc(Cl)sc1Cl`, the result was inactive.
Consider `COc1ccc(OCCOC(=O)c2cccs2)cc1`, for which the call was inactive.
For the compound `COc1ccc(OCCC(=O)OCC(=O)Nc2ccc(Br)cc2)cc1`, the compound was classed as inactive.
For the compound `CC(C(=O)OCC(=O)c1ccccc1)N1C(=O)C2C3CCC(C3)C2C1=O` (stereo not drawn), the compound was called inactive.
As to `COc1cccc(C(=O)OCC(=O)c2ccc(Br)s2)c1OC`, the result was inactive.
On to `COc1ccccc1C1=Nn2c(nnc2C2CCCCC2)SC1`, for which the result was inactive.
To `c1nc2n(n1)C1=C(CCCC1)C1(CCCCC1)N2` belongs “inactive”; to `O=C(Nc1ccc(Cl)cc1Cl)c1cccc(N2C(=O)C=CC2=O)c1`, “inactive”.
The value for `O=c1c2cc(Cl)ccc2oc2nc3n(c(=O)c12)CCCS3` was “inactive”; that for `CCCc1nnc(NC(=O)c2cc3ccccc3oc2=O)s1` was “inactive”.
Turning to `COCc1[nH]nc2c1C(c1sccc1C)C(C#N)=C(N)O2` (stereo not drawn), the result was inactive.
The value for `CCc1ccc(OCC(=O)c2c(O)c3ccccc3oc2=O)cc1` was “inactive”; that for `O=C(CCC1CCCCC1)NCc1cccs1` was “inactive”.
Regarding `COc1ccc(/C=C/c2nc3ccccc3c(=O)o2)cc1`, the compound was classed as inactive.
For the compound `C/C(O)=C\c1nc2ccccc2oc1=O`, the compound was classed as inactive.
On to `Oc1cc(NCc2cccnc2)ccc1-c1nc2ccccc2o1`, for which the result was inactive.
With `COc1cc(/C=N/Nc2cccc3cccnc23)cc(OC)c1O`, the outcome was inactive.
Regarding `CC(=O)c1ccc(-c2nnc(CCC(=O)N(C)Cc3cccc4cnccc34)o2)s1`, the compound was classed as inactive.
To `c1coc(CNc2nc(N3CCCCC3)nc3ccccc23)c1` belongs “inactive”.
Turning to `O=[N+]([O-])c1ccc(CSc2nnc(-c3cccnc3)o2)cc1`, the result was inactive.
Consider `CC1CCN(C(=O)COC(=O)CCc2c[nH]c3ccccc23)CC1`, for which the compound was classed as inactive.
Regarding `Cc1ccc(N=N/C(=C\O)C(=O)c2ccncc2)cc1`, the compound was called inactive.
For the compound `CCOC(=O)Nc1cccc(OCC(=O)Nc2ccc(OC)cc2OC)c1`, the compound was classed as inactive.
For the compound `O=C(Nc1ncc([N+](=O)[O-])s1)c1ccc2c(c1)OCO2`, the call was inactive.
To `Cc1ccc(NC(=O)COC(=O)C2=COCCO2)c([N+](=O)[O-])c1` belongs “inactive”; to `O=C(Nc1nccs1)c1ccc2ccccc2c1`, “inactive”; to `O=C(COC(=O)c1cc(Br)ccc1O)Nc1ccc2c(c1)OCO2`, “inactive”.
In the case of `COc1ccc(Nc2ccccc2N)cc1`, the call was inactive.
To `COc1ccc2nc(/N=C(\N)NC(=O)C(C)(C)C)nc(C)c2c1` belongs “inactive”.
Regarding `Cc1cccc(NC(=O)c2cc3ccccc3oc2=O)c1`, the compound was classed as inactive.
Consider `CCc1ccc(N2C(=O)NC(=O)/C(=C\C=C\c3ccco3)C2=O)cc1`, for which the compound was classed as inactive.
On to `O=C(COc1ccc2ccccc2c1)NNC(=O)c1cccs1`, for which the result was inactive.
For `CCc1c(C)c2ccc(OCC(=O)OC)cc2oc1=O`, the result was inactive.
The value for `O=C(O/N=C/c1ccc2c(c1)OCO2)c1ccc([N+](=O)[O-])cc1` was “inactive”; that for `CCC(=O)Nc1ccc(C(=O)NNC(=O)c2cc([N+](=O)[O-])cc([N+](=O)[O-])c2)cc1` was “inactive”.

The values are drawn from PubChem BioAssay AID492998 (Southern Research Specialized Biocontainment Screening …, 2010).
